biological target: Alpha-bungarotoxin (Bungarus multicinctus) (UniProt P60615); experiment: compounds binding labelled alpha-BTX control protein – biochemical, small-molecule microarray, Alexa647 label, 635/667 nm fluorescence, artefact control for SMM control protein annotation, profiling panel (AID 1117); conditions: alpha-BTX-A647 binding fluorescence, higher = more signal
Sequence (P60615 whole entry, looked up): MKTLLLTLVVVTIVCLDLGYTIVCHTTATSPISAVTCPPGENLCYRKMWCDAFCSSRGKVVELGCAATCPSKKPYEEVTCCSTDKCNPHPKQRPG

SMILES	composite z-score
O=C1O[C@H](c2ccccc2)[C@H](c2ccccc2)N2[C@H]1[C@@H](C(=O)NC[C@H](O)c1ccccc1)[C@]1(C(=O)Nc3ccccc31)[C@H]2c1ccccc1OCCO	2.46
[N-]=[N+]=NCc1ccccc1[C@H]1OC(c2ccc(OCCCO)cc2)=N[C@@]1(Cc1ccccc1N=[N+]=[N-])C(=O)N1CCCCC1	1.3
O=[N+]([O-])c1ccc(C[n+]2ccc(-c3ccc(CO)cc3)cc2)o1	1.49
O=C1OCC=C[C@H]2OC34C=CCN(CCN5CCOCC5)C(=O)[C@H]3N(CCCCCO)C(=O)[C@@H]4[C@@H]12 (some centres undefined)	0.396
Cc1ccccc1C(O)C1C=CC2C(=O)N(C)C(=O)C2N1Nc1ccc([N+](=O)[O-])cc1[N+](=O)[O-] (centres undefined)	1.36
O=C1NC(=O)C2C1C=CC(C(O)CCc1ccccc1)N2Nc1ccccn1 (centres undefined)	0.67
O=C(O)[C@@]1(Cc2ccccc2)COC(c2ccc(OCCCO)cc2)=N1	-0.47
COC(=O)[C@@]1(Cc2ccccc2)[C@H]2c3cc(C(=O)N(C)C)n(Cc4ccccn4)c3C[C@H]2CN1C(=O)c1ccccc1	0.94
Cc1ccccc1C(O)C1C=CC2C(=O)N(Cc3ccccc3)C(=O)C2N1n1cnnc1 (centres undefined)	0.611
CCOc1cc(C(O)C2C=CC3C(=O)NC(=O)C3N2Nc2ccccn2)ccc1O (centres undefined)	0.297
CCOC(=O)C[C@H]1[C@H](OC(=O)c2ccccc2-c2ccccc2)[C@@H](NC(=O)c2ccccc2)c2cc(OCCCO)ccc2N1C(=O)Cc1ccc(OC)cc1	0.66
COC(=O)C(CC#Cc1ccc2c(c1)[C@]1(C(=O)N2)[C@H](c2ccccc2OCCO)N2[C@H](c3ccccc3)[C@H](c3ccccc3)OC(=O)[C@H]2[C@@H]1C(=O)Nc1nc2ccccc2s1)C(=O)OC	1.5
C=CCC(OC(C)=O)[C@@H]1[C@@H](N(Cc2cccc3ccccc23)C(=O)c2ccc(C)cc2)c2cc(OCCCO)ccc2N1C(=O)c1ccc2ccccc2c1 (some centres undefined)	0.132
O=C1NC(=O)C2C1C=CC(C(O)c1ccc3c(c1)OCO3)N2Nc1ccc(Cl)cc1Cl (centres undefined)	0.114
CCC[C@@H]1C[C@@]1(CCC)[C@@H](NC(=O)c1ccco1)c1ccc(Cl)cc1	-0.0776
CC(C)NC(=O)[C@@]1(Cc2ccccc2I)c2ccccc2C(=O)N(Cc2ccccc2C(F)(F)F)[C@H]1c1ccc(CO)cc1	0.565
CCOC(=O)C[C@H]1[C@H](OC(=O)c2ccc(C(=O)c3ccccc3)cc2)[C@@H](NC(=O)C2CCCCC2)c2cc(OCCCO)ccc2N1C(=O)Cc1ccc(OC)cc1	0.237
COc1ccc([Si](C)(C)[C@@H]2[C@@H](CC(=O)N3Cc4ccccc4C[C@H]3CO)O[C@]3(C(=O)N(Cc4cccc(N5CCCCC5=O)c4)c4ccccc43)[C@H]2C)cc1	1.9
COCC(=C=CC[C@@H](O)c1ccccc1OCCO)C[C@@H](O)c1ccccn1	0.34
COCCCNC(=O)[C@]1(CCS(=O)(=O)c2ccccc2)N=C(c2ccc(OCCCO)cc2)O[C@@H]1c1ccccc1	1.5
COc1cccc(C[C@H]2C[C@@H](CO[Si](C(C)C)(C(C)C)C(C)C)N3C(=O)[C@]4(C(C)=O)O[C@]23[C@H]2C(=O)N(C)C(=O)[C@H]24)c1	0.866
CCCCC(=C=CC[C@H](O)c1cccc(OCCO)c1)C[C@H](O)COCc1ccccc1	-0.283
CC(C)CNC(=O)[C@@]1(C)c2ccccc2C(=O)N(Cc2ccccc2)[C@H]1c1ccc(CO)cc1	-0.905
O=C1N(Cc2ccccc2)c2ccccc2[C@H]2OC(c3ccc(OCCCO)cc3)=N[C@@]12CCS(=O)(=O)c1ccccc1	0.977
COc1ccc([Si](C)(C)[C@H]2[C@H](CCn3cc(CCO)nn3)O[C@@]3(C(=O)N(Cc4cccc(N5C(=O)c6cccc7cccc5c67)c4)c4ccccc43)[C@@H]2C)cc1	1.07
COCCOC(=O)N1C(=O)[C@@]2(c3cc(C#CCC(C(=O)OC)C(=O)OC)ccc31)[C@H](c1ccc(OCCO)cc1)N1[C@H](c3ccccc3)[C@H](c3ccccc3)OC(=O)[C@H]1[C@@H]2C(N)=O	0.992
[N-]=[N+]=NCc1ccccc1C[C@]1(C(=O)NCCN2CCOCC2)COC(c2ccc(OCCCO)cc2)=N1	-0.0034
O=C(NCc1ccccc1)[C@]1(Cc2ccccc2)N=C(c2ccc(OCCCO)cc2)O[C@@H]1c1ccccc1	0.351
CN(C)C(=O)[C@]1(Cc2ccccc2N=[N+]=[N-])N=C(c2ccc(OCCCO)cc2)O[C@@H]1c1ccccc1CN=[N+]=[N-]	0.564

From PubChem BioAssay
